Shown are actives, neighbours in structure and some others; about 2.8% of the full set was active somewhere.
DRD3 antagonist: D3 dopamine receptor (human) antagonism. P35462. max response, negative = inhibition, %. AID 652054. D3R cells, DiscoveRx beta-arrestin luminescence, antagonist mode; hits give low values. 360,000 compounds, 2.5% hits; in the data active means max response below about -50%; inconclusive means no clear call, values can overlap the other calls; further: on the % scale 0 is the no-effect control and ±100 the full control effect
Target sequence (P35462 whole entry, looked up): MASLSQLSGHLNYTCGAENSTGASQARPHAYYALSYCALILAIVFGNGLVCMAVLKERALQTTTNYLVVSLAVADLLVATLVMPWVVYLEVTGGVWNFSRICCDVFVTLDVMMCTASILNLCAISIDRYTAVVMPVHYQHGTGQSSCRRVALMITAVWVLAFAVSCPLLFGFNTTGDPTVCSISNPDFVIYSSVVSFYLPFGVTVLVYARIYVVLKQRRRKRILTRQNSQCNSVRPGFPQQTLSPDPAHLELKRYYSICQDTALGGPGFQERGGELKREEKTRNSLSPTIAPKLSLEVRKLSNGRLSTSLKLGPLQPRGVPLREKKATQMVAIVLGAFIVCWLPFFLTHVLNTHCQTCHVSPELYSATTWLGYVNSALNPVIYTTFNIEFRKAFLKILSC
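Cells expressing the human receptor were seeded at 1500 cells/well, incubated overnight at 37 degrees C in 5% CO2, then exposed to library compounds with dopamine controls for 90 minutes at 37 degrees C before luminescent detection.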
Giardia kill: Giardia lamblia killing; activity change, % at 7.66 µM, hits read low; 340,000 compounds, 0.15% hits; AID 540267; Giardia lamblia trophozoite viability; in the data active means activity change below about -80%; inconclusive means between about -30% and that limit;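 further: parasites exposed to compound for two days anaerobically before the ATP read; on the % scale 0 is the no-effect control and ±100 the full control effect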
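Luminescence from cellular ATP indicates surviving trophozoites (100 cells/well) following 48 hrs anaerobic compound treatment at 37 deg C; signal develops 15-30 min at room temperature.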
B2AR arrestin: recruits beta-arrestin to the human beta2-adrenergic receptor. P07550. beta-arrestin recruitment to beta2AR, cell-based reporter. Potency, µM (top dose mostly 46.1 µM), inactives show at the highest dose activation, hits mostly activators. 330,000 compounds, 0.02% hits; active means well fitted activation curve with a large enough effect; inconclusive means small, poorly fitted or top-dose-only effect;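 further: potency means the concentration at half of the fitted maximal effect; 0% = DMSO controls and full agonism = EC100 isoproterenol or metaproterenol; nearly all actives have a fitted effect of over 65% in size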
DRD3 agonist: D3 dopamine receptor (human) agonism; P35462; D3R DiscoveRx beta-arrestin cells, luminescence, 90 min; max activation, %; 410,000 compounds, 0.58% hits; AID 652048; in the data active means max activation above about 30%; further: 0% is about no effect
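Cells at 1500/well, incubated overnight, then treated with pinned compounds (dopamine as control) for 90 min at 37 degrees C. DiscoveRx reagent added for 30 - 60 minutes at room temperature; luminescence read.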
* hit, by the source's call; u = inconclusive; x = no result given.

SMILES	DRD3 antagonist	Giardia kill	B2AR arrestin	DRD3 agonist
C[C@H](NC(=O)c1nc[nH]c1C(=O)N[C@@H](Cc1ccccc1)C(=O)OCc1ccccc1)C(=O)OCc1ccccc1	-28	2	-1%	8
Cc1nnc(SCC(=O)Nc2cccc(S(=O)(=O)N(C)c3ccccc3)c2)s1	41	-17	0%	34*
Cc1c(CC(=O)N2CCC(C(N)=O)CC2)c(=O)oc2cc3c(cc12)CCC1(CCCCC1)O3	74	1	0%	45*
OC(C#CCN1CCCC1)(c1ccccc1)c1ccccc1	-12	-18	0%	-36
Cc1ccc2c(c1)[C@@H]1CN(C)CC[C@@H]1N2S(=O)(=O)c1ccc(F)cc1	-63*	5	0%	-21
CCOC(=O)CCCCCC(=O)Nc1ccc2c(c1)C(=O)N([C@H](C)CO)C[C@@H](C)[C@H](CN(C)S(=O)(=O)c1cn(C)cn1)O2	23	-1	0%	47*
COc1cc(C)c(S(=O)(=O)N2CCOCC2)cc1C	-85*	-6	0%	-1
CC(C)(C)C(=O)OCCNc1nc(-c2cccs2)nc2ccccc12	x	-29	x	x
C=CCc1c(OC)ccc2ccc(=O)oc12	-57*	-2	0%	-8
CC(CN(C)Cc1ccccc1)OC(=O)c1cccc(F)c1 (stereo not drawn)	-60*	11	-1%	-33
Cc1c(Cl)cccc1Nc1nc(N)nc(CN2CCc3ccccc3C2)n1	-64*	-2	0%	-15
Cc1ccc(Cl)cc1N1CCN(C(=O)c2cn(C)c3ccc(S(=O)(=O)N4CCCC4)cc3c2=O)CC1	x	x	x	-27
COc1ccc2nc(NC(=O)CN3CCN(C)CC3)sc2c1	-59*	-5	0%	3
CC(Oc1ccccc1)C(=O)Nc1ccccc1C(=O)OCc1cc(=O)n2nc(C3CC3)sc2n1 (stereo not drawn)	x	x	x	0
COc1ccc2c(c1)-c1c(sn(-c3ccc(OC)c(OC)c3)c1=S)C(C)(C)N2	-59*	-13	0%	-3
C=CCC[C@@H](Cc1ccc(F)cc1)C(=O)OC[C@@H](NC(=O)[C@@H](CC=C)CC(=O)N[C@H](CO)Cc1ccccc1)C(C)(C)C	-63*	-9	0%	-16
O=C(Cc1ccc(Cl)cc1)NCCS(=O)(=O)N1CCN(c2ccccc2F)CC1	u	-15	0%	-21
O=C(CN1CCN(c2ncccn2)CC1)N1CCc2ccccc21	-82*	29	0%	-21
CC1=C[C@H](O)CC(C)(C)[C@H]1/C=C/C(C)=C/C=C/C(C)=C/C=C/C=C(C)/C=C/C=C(C)/C=C/C1=C(C)C[C@@H](O)CC1(C)C	x	x	x	-1
COc1ccc(-c2ccc(OC)c(C3C4C=CCCC4(C)C(=O)N3Cc3ccccc3)c2)cc1 (stereo not drawn)	x	10	x	x
CC(C)(C)C1C/C(=C/c2ccccn2)C(=O)/C(=C/c2ccccn2)C1 (stereo not drawn)	-53*	u	0%	-9
CC(=O)Nc1ccc(NCc2cccs2)cc1	-14	7	0%	-4
Cc1c(/C=N/NC(=O)c2ccccc2O)c2ccccn2c1C(=O)c1ccc(F)cc1	13	u	-1%	31*
COc1ccc(-n2c(=O)c3c4c(sc3n(Cc3ccccc3)c2=O)CN(C(C)=O)CC4)cc1OC	x	x	x	-3
Cn1c(CNS(=O)(=O)c2ccc(F)cc2)n[nH]c1=S	-9	-3	0%	1
SMILES	DRD3 antagonist	Giardia kill	B2AR arrestin	DRD3 agonist
COc1ccc(-c2ccccc2)cc1NC(=O)[C@@H]1O[C@H](CO)[C@@H](O)[C@H]1O	-5	x	x	-1
COc1cccc(CNc2nc(Cl)nc3nc[nH]c23)c1	x	-4	x	x
CCCCNC(=O)C[C@@H]1C[C@@]2(C(=O)OC)CC(C)(C)CC=C2N(CCc2ccc(OC)c(OC)c2)C1=O	5	x	x	-3
N#C/C(=C\c1ccc(O)c(O)c1)C(=O)NCCCc1ccccc1	-80*	5	0%	-41
Cc1ccc(Nc2c(-c3cccnc3)nc3ccc(Cl)cn23)cc1	x	x	x	10
CNC(C)CCC=C(C)C (stereo not drawn)	x	x	x	-20
CCC(O)(C(=O)Nc1ccccc1C(F)(F)F)c1ccccc1OC (stereo not drawn)	6	-18	1%	5
CC(C)OC(=O)c1c(NS(=O)(=O)c2ccccc2)sc2c1CCCC2	-89*	2	0%	-2
O=C(NCCc1nc2ccccc2n1Cc1ccc(Cl)cc1Cl)c1ccco1	x	x	x	3
Cc1ccc([N+](=O)[O-])c(OCCn2cnc3ccccc32)c1	-18	-2	0%	-18
NS(=O)(=O)c1ccc(NC(=S)NCc2ccccc2Cl)cc1	-68*	-16	0%	-8
NC(N)=NCC1COC2(CCCCC2)O1 (stereo not drawn)	x	x	x	3
CCN(CC)S(=O)(=O)c1ccc2c(c1)N(CC(=O)N1CCN(c3cccc(OC)c3)CC1)C(=O)CO2	x	x	x	4
OC(C#CCN1CCCCC1)(c1ccccc1)c1ccccc1	-79*	18	0%	-22
O=C(COC(=O)C12CC3CC(CC(C3)C1)C2)NCC1CCCO1 (stereo not drawn)	x	12	x	x
COC(=O)c1ccc(NC(=O)CC2C(=O)N(c3cccc(OC)c3)C(=O)N2Cc2cccs2)cc1 (stereo not drawn)	x	x	x	7
CC(=O)c1cc(C#N)c(Oc2ccccc2)nc1C	0	-5	x	-6
CC(C)C[C@@H](CO)N(Cc1ccccc1)S(=O)(=O)N(Cc1ccccc1)[C@H](CO)CC(C)C	129	-14	0%	48*
O=C(CO)[C@@H](O)[C@H](O)[C@@H](O)CO	x	x	x	-16
O=C(c1ccc(Cl)cc1)N1CCN(CCOc2ccccc2)CC1	-5	10	0%	84*
COC(=O)c1[nH]c2cc(OC)ccc2c1NC(=O)CCN1CCCC(C)(C)C1	-56*	13	0%	-63
Cc1nc(C(F)(F)F)ccc1C(=O)N1CCC1(C)C(=O)NCc1cccs1 (stereo not drawn)	-91*	x	x	-3
OC(CN1CCN(c2ccccc2Cl)CC1)c1ccccc1 (stereo not drawn)	-84*	-3	0%	-2
CCN(CC)S(=O)(=O)c1ccc2c(c1)N(CC(=O)Nc1c(C)cccc1C)C(=O)C1CCCN21 (stereo not drawn)	x	x	x	3
Cc1cn([C@H]2C[C@H](O)[C@@H](CNCC3=Cc4cc(O)ccc4OC3)O2)c(=O)[nH]c1=O	u	x	x	39*
COc1ccc([N+](=O)[O-])c(S(=O)(=O)c2ccc(Cl)cc2)n1	-95*	7	-1%	-10
COc1ccc2[nH]c3c(=O)n(/N=C/[C@H]4C(C)C=C(C)CC4C)c(=O)[nH]c3c2c1 (stereo partly drawn)	-22	21	-1%	0
CN(C)c1nc(-c2ccccc2)nnc1C(F)(F)F	-64*	-15	0%	3
CCc1cccc(CC)c1NC(=O)CN1CCN(c2ccccc2)CC1	-76*	-1	-1%	-10
CCOc1cc(Br)c(Br)c(C=Nc2ccc(NC(C)=O)cc2)c1O	-100*	20	0%	3
